ERp5 inh – inhibitors of ERp5-driven insulin aggregation, primary screen, biochemical, turbidity, absorbance 650 nm, single point. Protein disulfide-isomerase A6 (Homo sapiens), Q15084. AID 651711, 2012. 90 min. actives 0.05% (n = 350,000). inhibition, % at 9.99 µM;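 active means mean replicate inhibition above about 25%, with every replicate also reaching it, limit read from the data, passing the limit was not always enough; inconclusive means only one of those two criteria met; inactive means neither criterion met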
Target sequence (Q15084 whole entry, looked up): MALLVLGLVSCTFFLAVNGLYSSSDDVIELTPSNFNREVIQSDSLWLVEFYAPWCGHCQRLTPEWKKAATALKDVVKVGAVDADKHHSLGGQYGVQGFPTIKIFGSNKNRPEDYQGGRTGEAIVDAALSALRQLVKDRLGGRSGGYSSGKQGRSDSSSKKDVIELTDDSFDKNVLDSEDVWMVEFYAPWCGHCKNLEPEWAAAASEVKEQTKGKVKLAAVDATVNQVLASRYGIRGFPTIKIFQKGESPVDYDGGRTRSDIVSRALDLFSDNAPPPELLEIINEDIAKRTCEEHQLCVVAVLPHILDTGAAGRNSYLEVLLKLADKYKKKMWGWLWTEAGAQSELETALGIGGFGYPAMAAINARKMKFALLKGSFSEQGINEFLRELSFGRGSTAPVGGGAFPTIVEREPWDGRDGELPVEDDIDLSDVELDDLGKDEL
Rtt109 Vps75 – inhibitors of C. albicans Rtt109/Vps75 HAT, primary screen, biochemical, ThioGlo CoA-SH fluorescence, plate reader; Histone acetyltransferase RTT109 (Candida albicans (strain SC5314 / ATCC MYA-2876)), …; purified Rtt109/Vps75, 4 h; inhibition, % at 34.9 µM; actives 0.16% (n = 330,000); AID 540336, 2011;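 active means inhibition of at least 50% in every replicate; inconclusive means best replicate reaches 50% inhibition but some replicates fall short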
PDI turbidity – inhibitors of human PDI, primary screen, biochemical, turbidity, single point, plate reader. Protein disulfide-isomerase (Homo sapiens), P07237. PDI insulin aggregation turbidity, A650, 90 min. inhibition, % at 10 µM. actives 0.052% (n = 350,000);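 active means mean inhibition across replicates of 30% or more, whatever share of single replicates reach that level; inconclusive means mean inhibition below 30% while every single replicate reaches 30%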
Efflux pump mplx – inhibitors of Candida efflux pumps in yeast, primary screen, S. cerevisiae, Nile Red, multiplex; S. cerevisiae Candida pump triplex; inhibition, % at 10 µM; actives 0.44% (n = 330,000);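 active means plate passing quality check with inhibition over a set limit, or well fluorescence over plate mean plus 4 SD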;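 further: Nile Red retained in pooled yeast measured as flow cytometry median fluorescence; 0% = buffer negative control and 100% = Enniatin B positive control; higher means more Nile Red kept so more efflux inhibition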
PvdQ inh – P. aeruginosa PvdQ acylase inhibitors, primary screen, biochemical, fluorescence, plate reader and imaging, single point | purified PvdQ acylase | inhibition, % at 10 µM | actives 0.063% (n = 340,000); in the data active means inhibition above about 30%, passing the limit was not always enough; inconclusive means no clear call, values can overlap the other calls;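 further: 0% = vehicle neutral wells and 100% = reference inhibitor wells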
Yeast cmpd fluor – compound fluorescence in yeast efflux pump counter-screen | shares compounds with Efflux pump mplx | S. cerevisiae AD/pABC3, flow cytometry | fluorescence ratio to DMSO, % at 10 µM | actives 4% (n = 1,700) | AID 588517;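 active means fluorescence ratio to DMSO above its plate's cutoff, the plate mean ratio plus 5 SD, cut at about 210% in these data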;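 further: unstained yeast with no Nile Red so the signal is compound autofluorescence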
CaMdr1 efflux inh – inhibitors of Candida albicans Mdr1 efflux, confirmation, flow cytometry, singleplex, Cherry Pick1 set; shares compounds with Efflux pump mplx; S. cerevisiae AD/CaMDR1, Nile Red efflux; inhibition, % at 10 µM; actives 1% (n = 1,700); in the data active means inhibition above about 26%;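 further: 0% = DMSO vehicle and 100% = reference inhibitor; higher means more Nile Red retained so more efflux inhibition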
Cdr2 pump inh – inhibitors of Candida albicans Cdr2 efflux pump, confirmation, S. cerevisiae AD/CaCDR2, flow cytometry, cherry pick 1, singleplex; shares compounds with Efflux pump mplx; Nile Red retention; Nile Red retention ratio vs DMSO, % at 10 µM; actives 4% (n = 1,700); in the data active means Nile Red retention ratio vs DMSO above about 190%;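 further: higher ratio means more blocking of Cdr2 efflux of the dye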
Cdr1 pump inh – inhibitors of Candida albicans Cdr1 efflux pump, confirmation, S. cerevisiae AD/CaCDR1, flow cytometry, cherry pick 1, singleplex | inhibition, % at 10 µM | actives 1% (n = 1,700) | shares compounds with Efflux pump mplx | Nile Red efflux;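 active means inhibition above the screen-wide mean plus twice its standard deviation, cut at about 32% in these data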
An asterisk follows results filed as active; ? = inconclusive; / = no result given; + = active, no number; ! = not confirmed by another sample. Most compounds without a hit are left out; they make up all but 0.54% or so of the library.

SMILES	ERp5 inh	Rtt109 Vps75	PDI turbidity	Efflux pump mplx	PvdQ inh	Yeast cmpd fluor	CaMdr1 efflux inh	Cdr2 pump inh	Cdr1 pump inh
O=P(Nc1ccccc1Cl)(c1ccccc1)c1nc2c(s1)CCCC2 (centres undefined)	/	-14.2	4.8	0.1	-2.0	/	/	/	/
O=C(O)[C@H]1[C@H](CO)[C@H]2Cn3c(ccc(-c4cccc(F)c4)c3=O)[C@@H]1N2CCc1ccccc1	-4.5	/	/	/	/	/	/	/	/
O=C(N/N=C/c1c(O)n(Cc2ccccc2)c(=O)[nH]c1=O)c1ccccc1O	/	19.4	-0.6	13.9*	-4.2	97.6	-0.2	100.7	-0.1
CC(C)[C@H]1C(=O)O[C@H](C(C)C)C(=O)N(C)[C@@H](C(C)C)C(=O)O[C@H](C(C)C)C(=O)N(C)[C@@H](C(C)C)C(=O)O[C@H](C(C)C)C(=O)N1C	/	18.2	/	85.6*	-1.9	92.1	122.6*	114.4	79.9*
O=P(Nc1c(Cl)cccc1Cl)(c1ccccc1)c1nc2c(s1)CCCC2 (centres undefined)	/	8.4	2.8	5.9*	-2.3	109.0	-0.7	101.7	-0.1
COc1ccc(C#Cc2ccc([C@@H]3[C@H]4CN(C(=O)Cc5cccnc5)CCCCN4[C@H]3CO)cc2)cc1	5.9	/	/	/	/	/	/	/	/
CN(C)c1ccc(/C=C/c2cc[n+](C)c3ccccc23)cc1	-13.2	180.9*!	-6.8	/	-16.9	/	/	/	/
COC(=O)[C@H]1[C@H](CO)[C@H]2Cn3c(ccc(-c4ccccc4)c3=O)[C@@H]1N2CC1CCOCC1	1.5	/	/	/	/	/	/	/	/
CC=Cc1ccc2n(c1=O)C[C@@H]1[C@@H](CO)[C@H](C(=O)O)[C@H]2N1S(=O)(=O)c1ccccc1F (mixture of isomers)	1.2	/	/	/	/	/	/	/	/
COCC(=O)N1[C@@H]2c3ccc(C4=CCCC4)c(=O)n3C[C@H]1[C@H](CO)[C@H]2C(=O)OC	-17.0	/	/	/	/	/	/	/	/
Fc1ccccc1CN1CCN(c2ccc(Cl)cc2)CC1	-0.1	5.7	3.3	1.7*	-7.2	91.8	-0.3	89.3	0.0
CC(=O)c1ccc2c(c1)C1C(Cl)C(Sc3ccccc3[N+](=O)[O-])CC1C(C(=O)O)N2 (centres undefined)	/	-0.6	17.4	-0.1	-8.5	/	/	/	/
C=CCN1C(=O)NC(=O)/C(=C/c2cc3c4c(c2)CCCN4CCC3)C1=O	1.1	-5.6	-1.2	1.6*	-6.2	118.0	-0.3	114.1	-0.1
CC[n+]1c(/C=C/C=C/c2ccc(N(C)C)cc2)sc2ccccc21	1.0	-9.2	2.3	9.9*	-1.3	+	10.1	113.8	0.1
CCN1/C(=C\C=C\C2=[N+](CC)c3ccccc3C2(C)C)C(C)(C)c2ccccc21	/	-3.7	-6.1	3.2*	-0.6	/	1.0	251.3*	1.4
COc1ccc(C#Cc2ccc([C@H]3[C@H](CO)N4CCCCN(C(=O)Cc5cccnc5)C[C@@H]34)cc2)cc1	27.0*	/	/	/	/	/	/	/	/
C[CH2][Hg][S]c1ccccc1C(=O)O	-0.5	11.3	-8.3	3.0*	-4.3	/	/	/	/
CN(C)c1ccc(/C=C/C=C/c2sc3ccccc3[n+]2C)cc1	-2.2	-0.5	1.5	-0.1	-13.9	/	/	/	/
COc1ccc(C(O)(c2cncnc2)C2CC2)cc1 (centres undefined)	-4.9	/	/	/	/	/	/	/	/
COC(=O)[C@@H]1[C@@H](CO)[C@@H]2Cn3c(ccc(-c4ccccc4)c3=O)[C@H]1N2CC1CC1	-3.3	/	/	/	/	/	/	/	/
CN1C2CCC1CC(OC(=O)CCN1CCCC1)C2 (centres undefined)	/	-7.3	-1.8	0.5*	7.6	101.7	0.0	107.2	0.0
COc1ccc(C#Cc2ccc([C@H]3[C@@H](CO)N4CCCCN(C(=O)Cc5cccnc5)C[C@@H]34)cc2)cc1	-0.1	/	/	/	/	/	/	/	/
CCn1nc(-c2cccs2)nc2c(=O)n(C)c(=O)nc1-2	/	2.1	?	/	-12.5	/	/	/	/
CCn1nc(/C=C/c2ccccc2)nc2c(=O)n(C)c(=O)nc1-2	38.1*	2.0	23.3	/	-12.6	/	/	/	/
COc1ccc(-c2ccc([C@@H]3[C@@H](CO)N4CCCCN(C(=O)Cc5ccccc5)C[C@H]34)cc2)cc1	0.2	/	/	/	/	/	/	/	/
SMILES	ERp5 inh	Rtt109 Vps75	PDI turbidity	Efflux pump mplx	PvdQ inh	Yeast cmpd fluor	CaMdr1 efflux inh	Cdr2 pump inh	Cdr1 pump inh
COC(=O)[C@@H]1[C@@H](CO)[C@@H]2Cn3c(ccc(C4=CCCC4)c3=O)[C@H]1N2Cc1ccccn1	-6.0	/	/	/	/	/	/	/	/
COC(=O)[C@@H]1[C@@H](CO)[C@@H]2Cn3c(ccc(C4=CCCC4)c3=O)[C@H]1N2S(=O)(=O)c1cn(C)cn1	0.6	/	/	/	/	/	/	/	/
CC(Cc1ccccc1)[n+]1cc(/N=C(\N)[O-])on1 (centres undefined)	/	-2.0	-17.4	1.1*	8.3	95.5	-0.2	103.0	0.0
CCCN1[C@@H]2c3ccc(-c4cccc(OC)c4)c(=O)n3C[C@H]1[C@H](CO)[C@H]2C(=O)OC	-1.1	/	/	/	/	/	/	/	/
O=C(O)c1cccc2c1NC(C(=O)O)C1CC(Sc3ccccc3[N+](=O)[O-])C(Cl)C21 (centres undefined)	/	59.7*	11.7	0.1	-9.2	/	/	/	/
O=c1[nH]c(=S)[nH]c(O)c1/C=C1/C=c2ccccc2=N1	1.1	-0.4	5.2	0.5*	3.9	96.6	0.0	118.4	0.1
O=C(N/N=C/c1c(O)n(Cc2ccc(F)cc2)c(=O)[nH]c1=O)c1ccccc1O	-4.6	25.3	-3.4	0.0	-10.6	/	/	/	/
Clc1ccc(COC(Cn2ccnc2)c2ccc(Cl)cc2Cl)c(Cl)c1 (centres undefined)	4.1	74.3*!	-8.4	-0.2	-9.2	/	/	/	/
O=C(NC1CCCCC1)Oc1cc2oc(=O)sc2cc1Cl	1.0	89.5*	4.6	0.1	1.6	/	/	/	/

Source: PubChem BioAssay
